# Assay outcomes deposited in PubChem by National Center for Advancing Translational Sciences (NCATS).
# Compounds with a hit are over-represented: about 9.5% of the library has one in this group of screens.
# NS1 function inh – influenza NS1 inhibition; Potency, µM (doses to about 46.1 µM), for inactives: at the highest dose activity, positive = more growth; 270,000 tested, 0.4% active; AID 2326; calls by dose curve; also: actives are rising curves; nearly all actives have a fitted effect of over 50% in size
#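 Recovery from NS1-induced slow growth read by OD600 in budding yeast switched to galactose assay medium (pH 6.0, -URA) at 1:100 dilution. Compound 23 nl per well; the matching strain lacking NS1 serves as control.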
# Pf growth 96h – inhibits malaria parasite growth, 96 h | P. falciparum luciferase reporter growth, 96 h | Potency, µM (titrated, usually from 28.7 µM), for the others: at the top dose activity change, negative = inhibition, hits mostly inhibitors | 320,000 tested, 6.9% active; also: % is scaled to controls: 0 for no effect and ±100 for the full control effect
#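 P. falciparum expressing integrated firefly luciferase grown in erythrocytes (2% hematocrit, 0.05% parasitemia final) with compounds for 96 hours at 37 C, 5% CO2. Growth inhibition read as loss of luminescence after adding luciferase detection reagent.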
# SARS PLpro yeast – inhibitors of SARS-CoV papain-like protease in yeast; AID 485353; S. cerevisiae expressing SARS-CoV PLpro, growth rescue; Potency, µM (titrated, usually from 32.9 µM), inactives show at the top dose activity, positive = growth rescue, most hits filed as activators; 330,000 tested, 0.19% active; calls by dose curve; also: 0% is about no effect; nearly all actives have a fitted effect of over 55% in size
# Pf growth 48h – P. falciparum growth inhibition at 48 hours (one generation); P. falciparum luciferase growth in erythrocytes, 48 h; Potency, µM (highest dose often 28.7 µM), inactives show top-dose activity change, negative = inhibition, most hits filed as inhibitors; 310,000 tested, 5.9% active; AID 504832; also: % is scaled to controls: 0 for no effect and ±100 for the full control effect
#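 Here the parasites carry a stable luciferase gene and grow inside erythrocytes in Albumax-based RPMI medium with compound for one erythrocytic cycle. Activity is scored as loss of luminescent signal.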
# RE007 growth inh – less growth of the S. pombe RE007 Vpr strain. 360,000 tested, 0.21% active. S. pombe RE007 Vpr strain, BacTiter-Glo ATP luminescence, 24 h. AID 651644. Potency, µM (top dose mostly 92.2 µM), for the others: at the highest dose activity change, negative = less growth, hits mostly inhibitors; active = well fitted falling curve with a large enough effect; inconclusive = small, poorly fitted or top-dose-only effect; inactive = no such curve, though single readings can be large or run the other way; also: % is scaled to controls: 0 for no effect and ±100 for the full control effect; nearly all actives have a fitted effect of over 50% in size
#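 Fission yeast RE007 carrying one integrated HIV-1 vpr copy, seeded at OD 0.01 in PMG+AL medium with 23 nL pinned compound. Grown 24 h at 30 degrees; viability read by BacTiter-Glo luminescence after 5 min.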
# An asterisk follows results filed as active; u = inconclusive; x = no result given; ! = not active in a repeat; [ ] = dose if it differs, or a comment. Unless noted, calls follow the shape of the dose curve; as a rule, active = well fitted inhibition curve with a large enough effect; inconclusive = small, poorly fitted or top-dose-only effect, or another doubt; inactive = no such curve, though single readings can be large or run the other way. Potency is read from the fitted curve at half-maximal effect.
SMILES,NS1 function inh,Pf growth 96h,SARS PLpro yeast,Pf growth 48h,RE007 growth inh
CCOC(=O)c1cc2c(ccn2-c2ccc(F)cc2)n1CC(=O)NC(C)(C)C,1%,-28%,-1%,u,x
O=C(NCc1cccc(OC(F)(F)F)c1)C1CCC(=O)N(Cc2cccc(F)c2)C1 (stereo not drawn),7%,u,3%,-12%,8%
Cc1cc(C)c(NS(=O)(=O)c2ccc3c(c2)NC(=O)CCS3)c(C)c1,7%,8.3µM*,0%,12µM*,-1%
N#Cc1ccc2c(c1)C[C@]1(c3ccsc3)Oc3c(c(=O)oc4ccc(F)cc34)C2O1,15%,73%[5.75 µM],-18%[6.58 µM],1.5µM*,x
O=C(Nc1ccccc1C(=O)N1CCCC1)c1ccc(Cl)c([N+](=O)[O-])c1,2%,u,0%,-13%,-5%
CC1(C)OC(=O)C(=NNc2ccccc2[N+](=O)[O-])C(=O)O1,-31%,15%,-1%,3%,35µM*
CCOc1cc2c(cc1OCC)-n1cccc1C(c1ccccc1OC)NC2 (stereo not drawn),-4%,0%,-4%,10µM*,-20%
CC/C(=N\NC(=O)CCC(=O)NCc1ccccc1)c1ccc(O)cc1,2%,33%,0%,11%,11%
O=C(NCc1ccccc1)c1c[nH]c2ccc(F)cc2c1=O,14%,u,-1%,u,2%
Cc1c(C(C)(C)C)s/c(=N/S(=O)(=O)c2ccccc2)n1C,28%,47%,0%,u,7%
CN(CC(=O)Nc1n[nH]c(=S)s1)S(=O)(=O)c1cccc2cccnc12,9%,5.2µM*,3%,-5%,6%
CC(C)NC[C@@H](O)COc1cccc2ccccc12,0%,u,x,9.3µM*,1%[18.4 µM]
CCOC(=O)CSC1=C(C#N)C(c2ccco2)C(C(=O)Nc2cccc(C(F)(F)F)c2)=C(C)N1 (stereo not drawn),u,5%,3%,10µM*,8%
OC12CCCCC1C(c1ccc3c(c1)OCO3)N(Cc1ccc(F)cc1)CC2 (stereo not drawn),6%,9.3µM*,-1%,13µM*,10%
COc1ccc(CN2CSC(=S)N(Cc3ccc(OC)cc3)C2)cc1,-68%,u,-3%,12µM*,8%
COc1ccccc1NS(=O)(=O)c1cc(NC(=O)c2ccc(Cl)nc2)ccc1Cl,16%,3.3µM*,-3%,1.7µM*,-16%
CC1CCCN(c2sc(S(C)(=O)=O)nc2S(=O)(=O)c2ccc(Cl)cc2)C1 (stereo not drawn),-8%,13µM*,0%,u,10%
O=C(Nc1ccc(S(=O)(=O)N2CCOCC2)cc1)c1ccc(S(=O)(=O)N2CCOCC2)cc1,1%,12µM*,2%,-4%,3%
Cn1nnnc1Sc1ncnc2scc(-c3ccc([N+](=O)[O-])cc3)c12,x,3.7µM*,-7%,13µM*,x
Cc1ccc(C2CC(c3cccs3)=NN2C(=O)CSc2nc(=O)n3ccc(C)cc3n2)cc1 (stereo not drawn),x,u,4%,8.3µM*,x
COc1ccccc1NC(=O)Nc1ccc(Cl)c(S(=O)(=O)Nc2ccccc2OC)c1,-2%,u,6%,-17%,6%
Cc1cccc(C)c1NC(=O)CN(C)C(=O)c1ccc2nc[nH]c2c1,x,9%,4%,27%,-11%
CCCc1c(O)nc(SCCN(CC)CC)n(C(=O)c2ccccc2)c1=O,-6%,13µM*,3%,u,2%
CC(CC(c1ccccc1)N1CCc2ccccc2C1)=NO (stereo not drawn),x,x,x,x,-5%
CCN1CCN(Cc2ccc(NC(=O)Nc3ccccc3)cc2)CC1,-15%,-11%,-4%,-23%,-4%
SMILES,NS1 function inh,Pf growth 96h,SARS PLpro yeast,Pf growth 48h,RE007 growth inh
O=c1cc(CN2CCN(Cc3ccc(F)cc3)C(CCO)C2)[nH]c2ccccc12 (stereo not drawn),22%,u,-5%,-2%,-26%
O=C(Cc1cc(=O)[nH][nH]1)N/N=C/C(Cl)=C/c1ccccc1,18%,62%,12%,1.2µM*!,-5%
Cc1nn(Cc2ccccc2)c(C)c1NC(=O)CSc1nc2c(c(C(F)(F)F)n1)CCc1ccccc1-2,u,8.3µM*,6%,5.2µM*,18%
CCCCC[n+]1ccn(-c2nc3ccccc3nc2[N-]S(=O)(=O)c2ccc(C)cc2)c1,9%,u,9%,-16%,-1%
O=C(Nc1ccc2c(c1)OCO2)c1ccc(Cl)c(S(=O)(=O)N2CCOCC2)c1,-12%,18%,-16%,u,4%
CCOC(CNC(=O)c1cc(C)nn1-c1ccccc1)OCC,10%,x,2%,6%,4%
NC(N)=N/N=C/c1ccc(OS(=O)(=O)c2ccccc2)cc1,4%,-14%,3%,2.1µM*,7%
Cc1sc2nc(CN3CCCC3)nc(N3CCN(C(=O)c4ccco4)CC3)c2c1C,x,3.7µM*,0%,u,-24%
COc1ccc(-n2nnnc2C2(C)CCC(=O)N2Cc2ccccc2)cc1 (stereo not drawn),x,x,x,x,1%
Cc1ccc(S(=O)(=O)Nc2ccccc2F)cc1C(=O)NCc1ccco1,x,u,2%,-12%,-2%
CCc1noc(C)c1C(=O)N1CCCSC1=Nc1ccccc1,x,37%,x,u,-6%
CNC(=O)N1c2ccccc2CCc2ccccc21,4%,u,2%,u,1%
Cc1cc(C(=O)NNC(=S)NC(C)c2ccccc2)c2ccccc2n1 (stereo not drawn),-3%,10µM*,-1%,-16%,0%
COc1ccc(CNC(=O)c2cc(C3CC3)nc3c2cnn3C(C)C)cc1,x,15µM*,-2%,13µM*,-17%
COc1ccccc1NC(=O)CSc1nc2c(sc3ccccc32)c(=O)n1CCN(C)C,x,u,-10%,31%,-26%
O=C(O)c1ccc(Cl)c(S(=O)(=O)Nc2cccc(C(=O)Nc3cccc(C(F)(F)F)c3)c2)c1,x,10µM*,0%,7%,-14%
COc1ccc(CC(=O)N(Cc2ccccc2)c2ccc(C)cc2)cc1S(=O)(=O)N1CCOCC1,x,13µM*,2%,u,0%
Cn1cc(Cl)c(C(=O)N/N=C/c2ccc(OS(=O)(=O)c3ccccc3)cc2)n1,-22%,9.3µM*,25%,u,10%
COc1ccccc1CNC(=O)CCNS(=O)(=O)c1ccc2c(c1)oc(=O)n2C,5%,u,-4%,u,-2%
Cc1sc2nc(CN3CCCC3)nc(N3CCC(C(N)=O)CC3)c2c1C,6%,9.3µM*,-18%,x,-2%
C[C@@H]1CN([C@H](C)CO)C(=O)CCCn2nncc2CO[C@H]1CN(C)C(=O)Nc1ccc(N2CCN(C)CC2)cc1,x,x,x,x,-1%
COc1ccccc1/C=N\Nc1ccccc1[N+](=O)[O-],-3%,33%,0%,167%,0%
COC(=O)C(NC(=O)CSc1nc(N)cc(=O)[nH]1)c1ccccc1 (stereo not drawn),-8%,17%,0%,27%,-8%
NC(=O)CC(NC(=O)Cc1ccc(Br)cc1)c1ccc(NCCN2CCCCC2)c([N+](=O)[O-])c1 (stereo not drawn),-9%,0.01µM*,-6%,29%,2%
